Bioassay records from PubChem.
Most compounds without a hit are left out; they make up all but 2.6% or so of the library.
Cruzain Triton: blocks cruzain activity in presence of Triton detergent; P25779; purified cruzain, Z-FR-AMC fluorescence, 0.01% Triton; Potency, µM, actives largely listed as inhibitors; 0.43% of 200,000 active; AID 1478; note: nearly all actives have a fitted effect of over 40% in size
Target sequence (P25779 123-467 limits assumed): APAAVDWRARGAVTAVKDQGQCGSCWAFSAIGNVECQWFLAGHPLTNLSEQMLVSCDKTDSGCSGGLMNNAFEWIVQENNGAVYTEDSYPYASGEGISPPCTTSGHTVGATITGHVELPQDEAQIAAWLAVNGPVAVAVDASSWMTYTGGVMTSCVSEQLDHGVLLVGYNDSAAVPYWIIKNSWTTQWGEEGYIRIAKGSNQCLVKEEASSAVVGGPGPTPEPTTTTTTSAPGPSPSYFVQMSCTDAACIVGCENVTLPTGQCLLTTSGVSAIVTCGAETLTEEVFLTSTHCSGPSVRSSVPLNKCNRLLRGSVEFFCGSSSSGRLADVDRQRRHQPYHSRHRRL
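Read-out: AMC fluorescence (360 nm excitation, 450 nm emission), four reads over 2 min, first-to-third difference used. Conditions: cruzain 1.5 nM, Z-FR-AMC 2 uM, pH 5.5 acetate, 5 mM DTT, 0.01% Triton X-100.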
Cruzain noTriton: cruzain (T. cruzi) inhibition without detergent | P25779 | purified cruzain, Z-FR-AMC fluorescence, no detergent | Potency, µM, most hits filed as inhibitors | 2.3% of 200,000 active | AID 1476; note: nearly all actives have a fitted effect of over 40% in size
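Purified cruzain at 1.5 nM, pre-incubated 15 min with compound at room temperature in 100 mM sodium acetate pH 5.5, 5 mM DTT, 0.00005% Triton X-100. Reaction started with 2 uM Z-FR-AMC; AMC fluorescence increase over 60 s gives rate.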
Hits are given with their value; n = inactive; u = inconclusive. Calls come from the whole dose curve; as a rule, active = well fitted curve in the direction sought with a large enough effect; inconclusive = small, poorly fitted or top-dose-only effect, or another doubt; inactive = no such curve, though single readings can be large; an effect the other way counts as inactive or inconclusive.

SMILES	Cruzain Triton	Cruzain noTriton
CC(C)C=O	n	n
CCOc1ccccc1Nc1nnc(SC(C)C(=O)Nc2nc(-c3ccccc3)cs2)s1 (stereo not drawn)	n	7.9µM
Cc1cc(NC(=O)CN(C)S(=O)(=O)c2ccc3c(c2)CCCC(=O)N3)ccc1Br	n	n
CCOC(=O)c1ccc(-c2c(C)cc3oc(=O)cc(-c4ccccc4)c3c2C)cc1	n	4.47µM
Cc1cccc(C(=O)Nc2ccccc2C(=O)OCc2cc(=O)n3nc(C4CC4)sc3n2)c1	n	n
Cc1sc(NC(=O)c2cccs2)nc1-c1ccccc1	n	n
COc1ccc(/C=N/NC(=O)c2cccc([N+](=O)[O-])c2)cc1OC(=O)c1ccccc1	n	25µM
CCOC(=O)c1c(-c2ccccc2)oc2ccc(NS(=O)(=O)c3ccc(C)cc3C)cc12	n	15.8µM
Cc1ccc(NC(=O)C2CCN(S(=O)(=O)c3c(C)noc3/C=C/c3cccs3)CC2)cc1F	n	u
COc1ccc(C2CC(c3cccs3)=NN2c2ccc(C=O)cc2)cc1 (stereo not drawn)	n	u
COc1ccc(S(=O)(=O)N(CC(=O)Nc2ccc(C)cc2)c2ccc(C)cc2)cc1OC	n	n
O=C(N/N=C\c1cn(-c2ccccc2)nc1-c1ccccc1)c1ccc(Br)o1	n	25µM
O=c1oc2ccc3ccccc3c2cc1-c1nnc(Nc2ccc(F)cc2)s1	n	n
CNc1oc(-c2ccc(C)cc2)nc1P(=O)(c1ccccc1)c1ccccc1	11.2µM	n
Cc1cc(C)nc(NC(=O)CSc2nc3cc(Cl)ccc3s2)n1	n	n
O=C(NCc1ccc(Cl)cc1)c1cc2c(s1)-c1ccccc1SC2	n	n
CC1(C)[C@@H]2CC[C@@]1(CS(=O)(=O)Nc1ccccc1)C(=O)C2	n	n
CCOC(=O)C1=C(C)NC(=O)NC1c1cn(-c2ccccc2)nc1-c1ccc(OC(C)C)cc1 (stereo not drawn)	n	n
CCCCOc1nnc(-c2ccc(OCC)cc2)c2ccccc12	n	n
Cn1c(=O)cc(SCC(=O)NCCc2ccc(Cl)cc2)c2cc(Cl)ccc21	n	n
O=C(O)/C=C(\CC(=O)O)C(=O)O	n	n
COc1ccccc1CNc1ncnc2ccc(-c3ccc(C(=O)N(C)C)cc3)cc12	n	n
O=C(NCc1ccccc1)C(c1ccc(F)cc1)N(Cc1ccc2c(c1)OCO2)C(=O)Cn1nnc(-c2cccs2)n1 (stereo not drawn)	n	13µM
COc1cccc(CC(=O)NCc2ccc3c(c2)CCN3C(C)=O)c1	n	n
CCOc1ccc(-c2cc(C(=O)Nc3ccc(NC(C)=O)cc3)no2)cc1	n	n
SMILES	Cruzain Triton	Cruzain noTriton
CCn1ccc2c(OCC(=O)NCc3ccc(C)cc3)cccc2c1=O	n	n
O=C(NNC(=O)c1cc2cc3ccccc3nc2s1)c1ccc(F)cc1	u	10µM
Cc1ccc(CNCc2c(C(=O)O)c(C)n(Cc3ccc(C)cc3)c2C)cc1	n	n
CCCc1[nH]nc2c1C(c1cc(OC)cc(OC)c1)C(C#N)=C(N)O2 (stereo not drawn)	n	n
O=C(NCc1ccco1)c1cc(-c2cccs2)nc2ccccc12	n	n
CCOC(=O)N/N=C/c1ccc(N2CCOCC2)s1	n	n
CC(C)c1ccc(C(=O)CC2(O)C(=O)N(CCc3ccccc3)c3ccc(Cl)cc32)cc1 (stereo not drawn)	n	n
COc1cccc(C2=NS(=O)(=O)N(C)C(C(=O)Nc3ccccc3SC)=C2)c1	n	13µM
O=[N+]([O-])c1ccccc1-c1ccc(/C=N/n2cnnc2)o1	n	n
Cc1cc(C)cc(N2C(=O)CS(=O)(=O)C23C(=O)N(C)c2ccccc23)c1 (stereo not drawn)	n	n
O=C1NC(=S)N/C1=C/c1ccc(-c2c(Br)cc([N+](=O)[O-])cc2Br)o1	n	20µM
CCOc1ccc(NC(=O)CCn2cccn2)cc1	n	n
CCN(CC)c1ccccc1	n	n
N#Cc1c(-c2ccccc2)nc2n(-c3ccccc3)nc(C(=O)Nc3ccccc3)n2c1=O	n	10µM
O=C(Nc1nc2ccc(F)cc2s1)c1cccc(S(=O)(=O)N2CCc3ccccc32)c1	n	7.9µM
Cc1ccccc1N1CCN(C2=NC(=O)/C(=C\c3cccs3)S2)CC1	n	u
COc1ccc(-c2noc(CC(=O)Nc3ccc(C)c(F)c3)n2)cc1	n	n
CCOc1cccc2cc(-c3nc4ccc(C(=O)O)cc4[nH]3)c(=O)oc12	n	n
Cc1ccc2[nH]c3c(NCCCN4CCCC4=O)ncnc3c2c1	n	n
CCOc1ccc2c(ccc(/C=C\c3cc(C)c4cccnc4c3O)[n+]2C)c1	3.2µM	n
N#Cc1c(-c2ccc(C(F)(F)F)cc2)cc(-c2ccccc2)[nH]c1=S	n	n
CCCn1c2ccccc2c2cnn(CC(=O)N3CCN(c4ccccc4)CC3)c(=O)c21	n	n
COc1ccccc1-c1cc(NCc2cnc(C)cn2)ncn1	n	n
O=C(NCc1ccccc1Cl)c1cc2cccc3c2n1CCS3	n	u
Cc1ccccc1-c1cc(-c2ccccc2O)n[nH]1	n	n
SMILES	Cruzain Triton	Cruzain noTriton
COc1cccc(/C=C/c2nc(C#N)c(NCCN(C)C)o2)c1	25.1µM	20µM
CCn1c(=NC(=O)c2ccc3c(c2)OCCO3)sc2c(C)ccc(OC)c21	n	n
CCCSc1nc(SCC(=O)NCc2ccccc2)c2c3c(sc2n1)COC(C)(C)C3	n	n
COc1cc(OC)c(/C=N/NC(N)=S)cc1Br	0.18µM	0.25µM
O=C1C2C3c4ccccc4C(c4ccccc43)[C@@H]2C(=O)N1c1nc(-c2ccccc2)cs1 (stereo partly drawn)	n	13µM
CCCCOC(=O)Cn1c(=O)c2c(nc3n2CCCCN3c2ccc(C)cc2)n(C)c1=O	25µM	n
O=C1O/C(=C/c2ccccc2)N=C1c1ccccc1	13µM	16µM
O=C(c1ccco1)n1nc(-c2ccccc2)nc1NCc1ccccc1Cl	n	n
Cc1ccc(NC(=O)c2ccc(OC(=O)C(C)Oc3ccc(Cl)cc3C)cc2)cc1 (stereo not drawn)	n	7.94µM
CC(=O)Nc1c(C)nn(-c2ccccc2)c1N1CCC(C(=O)NCc2cccc(Cl)c2)CC1	n	u
O=C(Nc1ccc2c(c1)N(C1CCCC1)C(=O)c1ccccc1S2)c1ccccc1F	n	u
COc1ccc(Cl)cc1NC(=O)Nc1ccc(Br)cn1	n	13µM
Cc1ccccc1CNC(=O)C(=O)NCC(c1ccco1)S(=O)(=O)c1ccc(F)cc1 (stereo not drawn)	n	n
O=C(N/N=C/C(Br)=C/c1ccccc1)c1n[nH]c2c1CCC2	n	16µM
CC(C)(C)c1nc(SCC(=O)Nc2nc3c(s2)CCCC3)c2ccccc2n1	n	u
Cc1ccc(N2CCN(C(=O)c3cnn(-c4ccc(F)cc4F)c3C3CCN(C(=O)OC(C)(C)C)CC3)CC2)c(C)c1	n	u
COc1ccc(-c2cn3c(n2)sc2cc(C(=O)NCC(C)c4ccccc4)ccc23)cc1 (stereo not drawn)	n	n
COc1ccc(CC(=O)Nc2ccc(-c3noc(-c4cc(OC)c(OC)c(OC)c4)n3)cc2)cc1	n	n
